Only some compounds are listed: those with a hit (about 17% of all), similar ones and a draw of the others.
DT40 TDP1 CPT = qHTS for Inhibitors of human tyrosyl-DNA phosphodiesterase 1 (TDP1): qHTS in cells in presence of CPT | Potency, µM (series often up to 46.2 µM), most hits filed as inhibitors | actives 12% (n = 420,000) | chicken DT40 Tdp1-/-;hTDP1 cells + 20 nM CPT, ATP luminescence, 48 h; note: nearly all actives have a fitted effect of over 55% in size
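Chicken DT40 Tdp1-/- cells complemented with human TDP1, 400 cells/well, exposed to compounds plus 20 nM camptothecin for at least 48 h at 37 C; viability read as ATP content by CellTiter-Glo luminescence.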
HepG2 viability = qHTS for Inhibitors of TGF-b: Cytotox Counterscreen | HepG2 CAGA-GFP viability, ATP luminescence, 18 h | Potency, µM (titrated, usually from 46.1 µM), usual class: cytotoxic | actives 0.76% (n = 410,000) | AID 588856, 2011
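CellTiter-Glo luminescence gave cytotoxicity after 18 hours at 37 degrees C. The cells were HepG2 CAGA-GFP in 1% FBS DMEM, stimulated with 500 pg/mL TGF-beta after compound addition. %Activity was normalised to no-cell wells (complete cell-killing) and DMSO (no toxicity), and curves were fitted and classified.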
HT1080 IDH1KD tx = qHTS for induction of synthetic lethality in tumor cells producing 2HG: qHTS for the HT-1080-IDH1KD cell line; Potency, µM (highest dose often 46.1 µM), most hits filed as cytotoxic; HT-1080 IDH1 knockdown viability, ATP luminescence, 48 h; actives 2% (n = 360,000)
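Using the IDH1-knockdown HT-1080 line run in the same batch and compound series as the NT line, viability after 48 h at 37 °C was determined by CellTiter-Glo luminescence and expressed as % activity.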
HT1080NT lethal = qHTS for induction of synthetic lethality in tumor cells producing 2HG: qHTS for the HT-1080-NT fibrosarcoma cell line; actives 1.6% (n = 360,000); AID 686970, 2013; Potency, µM (top dose mostly 46.1 µM), hits mostly cytotoxic; HT-1080-NT fibrosarcoma viability, CellTiter-Glo ATP luminescence, 48 h;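 note: NT is the 2HG producing partner of a matched IDH1 knockdown line; nearly all actives have a fitted effect of over 55% in size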
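Toxicity toward the 2HG-producing NT line was scored as %Activity, normalised to DMSO and no-cell wells, from CellTiter-Glo luminescence after 48 hours' treatment.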
DT40 TDP1 no CPT = qHTS for Inhibitors of human tyrosyl-DNA phosphodiesterase 1 (TDP1): qHTS in cells in absence of CPT. DT40 Tdp1-/- hTDP1 cells, no CPT, ATP luminescence, 48 h. Potency, µM (top dose mostly 46.2 µM), hits mostly inhibitors. actives 15% (n = 420,000); note: nearly all actives have a fitted effect of over 55% in size
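Compound effects on proliferation are scored in DT40 Tdp1-/-;hTDP1 cells in the absence of CPT. ATP levels (CellTiter-Glo luminescence) are recorded after a ≥48 hr, 37 °C incubation.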
TGFb SMAD3 inh = qHTS for Inhibitors of TGF-b. Potency, µM (titrated, usually from 46.1 µM), actives largely listed as inhibitors. HepG2 CAGA-GFP TGF-b/SMAD3 reporter, GFP fluorescence, 18 h; TGF-beta stimulated, 500 pg/mL final. actives 1.2% (n = 410,000); note: nearly all actives have a fitted effect of over 65% in size
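HEPG2 CAGA-GFP, 1000 cells/well; 2 h settle, 37 C; cpd via pin tool; TGF-b 500 pg/mL final; 18 h, 37 C; GFP imaging ex488/em500-530; %Activity normalised to -TGF-b and +DMSO controls; CRC fit, curve class.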
Hits are given with their value; i = inactive; ? = inconclusive; nt = no result shown; [ ] = remark or other dose. Calls come from the whole dose curve; as a rule, active = well fitted curve in the direction sought with a large enough effect; inconclusive = small, poorly fitted or top-dose-only effect, or another doubt; inactive = no such curve, though single readings can be large; an effect the other way counts as inactive or inconclusive.

SMILES	DT40 TDP1 CPT	HepG2 viability	HT1080 IDH1KD tx	HT1080NT lethal	DT40 TDP1 no CPT	TGFb SMAD3 inh
Cc1ccc(C(=O)N2CCCC(CCC(=O)N3CCN(c4ccccn4)CC3)C2)cc1 (stereo not drawn)	?	i	i	i	?	i
CCN(Cc1ccccc1)S(=O)(=O)c1c(C)[nH]c(C)c1C(=O)N1CCCCC1	i	i	i	i	i	i
O=C(CSc1nnc(-c2ccccc2)n1Cc1ccco1)Nc1ccc(S(=O)(=O)N2CCCC2)cc1	?	i	7.1µM	i[9.24 µM]	?	i
CCOc1ccc(NS(=O)(=O)c2cc(NC(=O)c3ccc(C)cc3)ccc2Cl)cc1	3.7µM	i	3.7µM	2.3µM	2.6µM	?
CCOC(=O)C1=C(COC(=O)C2CC(=O)N(c3ccccc3CC)C2)NC(=O)NC1C (stereo not drawn)	i	i	i	i	i	i
O=C(CSc1ccc2ccccc2c1)Nc1ccncc1	?	i	i	i	15µM	i
Nc1c(C(=O)Nc2ccc(Br)cc2)sc2nc(N3CCOCC3)c3c(c12)CCCC3	21µM	i	i	i	?	i
C=C(C)COc1ccc(-c2[nH]ncc2-c2ccc(OC)c(OC)c2)c(O)c1	1.46µM	i	4.61µM	7.31µM	1.64µM	?
Cc1n[nH]c(=O)c2c(NC(=O)CSc3nc4ccccc4c(=O)n3C(C)C)oc(C)c12	?	i	i	i	?	i
CC(C)(C)OC(=O)C[C@@H]1C/C=C\C[C@H](CC(=O)N(CCO)Cc2ccccc2)C(=O)NC[C@H](c2ccccc2)OC1=O	?	i	i	i	?	i
Cc1nn(C)c2c1c(C(F)(F)F)cc(=O)n2Cc1cccc(Br)c1	i	i	nt	nt	i	i
COc1ccc(OC)c(NC(=O)Cn2cc(C(=O)c3ccco3)c3ccccc32)c1	?	i	i	i	16µM	i
O=C(O)c1cc(O)ccc1N=Nc1ccccc1	?	i	i	i	16µM	i
C=CCNCc1cccn1-c1sc2c(c1C#N)CCCC2	21µM	i	?	i	21µM	i
Cn1c(N)c(C(=O)COC(=O)COc2ccccc2Cl)c(=O)n(C)c1=O	i	i	i	i	i	i
COCC(=O)N1CCC(Oc2ccc(C(=O)N(C)CCCC3CCCC3)cc2)CC1	18.4µM	i	i	i	20.6µM	i
COc1ccccc1Nc1nn2c(=O)c3ccc(C(=O)NCCCOC(C)C)cc3nc2s1	5.2µM	i	nt	nt	4.1µM	?
CCc1nnc(N/N=C/c2ccccc2F)n1N	i	i	?	?	i	?
COc1ccc(Cl)cc1N1C(=NC(=O)C2CCCCC2)SC2CS(=O)(=O)CC21 (stereo not drawn)	i	i	i	i	i	i
Cc1ccc(CN2CCSc3ccc(C(=O)N4CCN(c5ccc(Cl)cc5)CC4)cc32)cc1	15µM	i	nt	nt	21µM	i
O=C1C=C(c2ccc(O)cc2)C[C@@H](c2ccc(Cl)cc2)C1	?	i	i	i	?	i
CC(C)c1ccc(NC(=O)COc2ccc(F)cc2C(=O)c2cnn(-c3ccccc3)c2)cc1	?	i	?	i	13µM	i
CSc1nc(N)nc(SCC(=O)Nc2ccc(Cl)cc2)c1C#N	?	i	?	?	21µM	?
COc1ccc(NC(=O)C2=CC(c3ccco3)=NS(=O)(=O)N2C)cc1OC	i	i	i	i	i	i
CCCCCCCCN1C(=O)[C@H](CC(=O)N2CCN(C(=O)c3ccco3)CC2)C[C@@]2(C(=O)OC)CCCCC=C12	?	nt	?	?	23µM	nt
SMILES	DT40 TDP1 CPT	HepG2 viability	HT1080 IDH1KD tx	HT1080NT lethal	DT40 TDP1 no CPT	TGFb SMAD3 inh
COc1ccc(OC)c(Nc2cc(C)nc3ccccc23)c1	18µM	i	?	?	18µM	?
CNc1ccc(/C=C2\C=Cc3ccccc32)cc1Br	?	i	nt	nt	?	?
O=C(NCC(c1ccco1)N1CCCC1)c1ccccc1F (stereo not drawn)	i	i	i	i	i	i
CC(=O)N[C@@H]([C@@H](O)[C@H](O)[C@H](O)CO)[C@@H](O)CC(=O)C(=O)O	i	nt	nt	nt	i	nt
CCC(C(=O)NCc1ccccc1)n1c(-c2ccc3c(c2)CCO3)nc2ccccc21 (stereo not drawn)	15µM	nt	i	i	?	nt
Cc1cccc(C)c1N=C1NN=C(c2ccccc2F)CS1	21µM	i	i	i	21µM	?
CCc1nc2ccccc2n1CCC(C)C	26µM	i	i	i	16µM	?
Cc1cccc(C)c1OCC(=O)NCC1(N2CCOCC2)CCCCC1	16µM	i	nt	nt	?	?
Cc1nnc(SCC(=O)NCc2ccccc2F)c2nn(-c3ccc(Cl)cc3)c(C)c12	13µM	i	nt	nt	8.2µM	?
C=CCn1c(SCC(=O)c2cccs2)nc2sc(C)cc2c1=O	?	i	?	i	21µM	i
COc1ccc2[nH]cc(CCNc3ncncc3-c3ccccc3Cl)c2c1	23µM	nt	nt	nt	?	nt
O=C(O)CCN1c2ccccc2Sc2ccccc21	i	i	i	i	i	i
Cc1ccc(S(=O)(=O)N(C)CC(=O)N/N=C/c2ccc(C)o2)cc1	?	i	i	i	i	i
Cn1cc(CCC(=O)N2CCCC(N3CCN(c4ccccc4F)CC3)C2)cn1 (stereo not drawn)	i	i	?	?	i	i
O=C(c1ccc(-c2ccc([N+](=O)[O-])cc2)o1)N1CCCCCCC1	11.6µM	i	i	?	10.3µM	?
O=C(NCC(c1ccc2c(c1)OCO2)N1CCOCC1)c1ccccc1 (stereo not drawn)	i	i	nt	nt	?	i
COc1cccc(Cn2cnc3c2c(=O)n(C)c(=O)n3C)c1	11.6µM	i	nt	nt	11.6µM	i
O=C(CN1CCN(S(=O)(=O)c2ccc(Br)cc2)CC1)Nc1ccccc1F	i	14µM	i	i	i	i
